Laboratory results: PubChem BioAssay AID1159580 (chemical genetic matrix, 2015)
Among all 5,500 compounds or so, about 2,000 (36%) were called active. Roughly 18% stayed inconclusive and do not appear here. Rule as the data show it: active = normalized growth mostly below about 0.91 (no sharp cut-off); inconclusive = no clear call, values can overlap the other calls; inactive = mostly above about 0.92. Some of the results follow.

Test: chemical genetic growth profiling, strain panel (AID 1159580);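 also: tested at 20 µM; growth read once vehicle control cultures reached saturation at 30 °C; 1 = growth at the plate median or of vehicle wells; lower values mean less growth of the strain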
Settings: S. cerevisiae deletion strains, growth OD
[1] = locus YCL061C, strain MRC1, hits give low values

Measured: normalized growth

NC1=C(c2ccccc2)C(=O)NC1=O
inactive: locus YAL013W, strain DEP1, hits give low values 1.01 | locus YBR229C, strain ROT2, hits give low values 1.05 | [1] 1.03 | locus YDL101C, strain DUN1, hits give low values 0.993 | locus YDR150W, strain NUM1, hits give low values 0.991 | locus YEL061C, strain CIN8, hits give low values 0.999 | locus YGR078C, strain PAC10, hits give low values 0.998 | locus YGR229C, strain SMI1, hits give low values 1.01 | locus YHR030C, strain SLT2, hits give low values 1.02 | locus YHR087W, strain rtc3, hits give low values 0.988 | locus YJR043C, strain POL32, hits give low values 1.01 | locus YJR075W, strain HOC1, hits give low values 0.95 | locus YLR039C, strain RIC1, hits give low values 1.02 | locus YLR058C, strain SHM2 (second series), hits give low values 1.02 | locus YLR085C, strain ARP6, hits give low values 0.946 | locus YLR262C, strain YPT6, hits give low values 1.01 | locus YML094W, strain GIM5, hits give low values 0.993 | locus YMR219W, strain ESC1, hits give low values 0.984 | locus YMR263W, strain SAP30, hits give low values 1.01 | locus YNL128W, strain TEP1, hits give low values 1.03 | locus YNL153C, strain GIM3, hits give low values 1 | locus YNL298W, strain CLA4 (second series), hits give low values 0.996 | locus YNL322C, strain KRE1, hits give low values 1 | locus YNR030W, strain Alg12, hits give low values 0.989 | locus YPL055C, strain LGE1, hits give low values 0.994 | locus YPL241C, strain CIN2, hits give low values 1.01 | locus YPR135W, strain CTF4, hits give low values 0.974

CCCCCCCC/C=C/CCCCCCCCOP(=O)([O-])OCC[N+](C)(C)C
active: locus YAL021C, strain ccr4, hits give low values 0.0587 | locus YAL026C, strain drs2, hits give low values 0.0561 | locus YAL030W, strain snc1, hits give low values 0.053 | locus YBL061C, strain skt5, hits give low values 0.0558 | locus YBR009C, strain hhf1, hits give low values 0.0546 | locus YBR023C, strain chs3, hits give low values 0.0583 | locus YBR171W, strain sec66, hits give low values 0.0745 | locus YBR231C, strain swc5, hits give low values 0.0586 | locus YBR279W, strain paf1, hits give low values 0.0563 | locus YCL011C, strain gbp2, hits give low values 0.0519 | locus YCL016C, strain dcc1, hits give low values 0.0586 | [1] 0.0589 | locus YCL069W, strain vba3, hits give low values 0.0556 | locus YCR088W, strain abp1, hits give low values 0.0562 | locus YDL005C, strain med2, hits give low values 0.0694 | locus YDL040C, strain nat1, hits give low values 0.0556 | locus YDR001C, strain nth1, hits give low values 0.0555 | locus YDR069C, strain doa4, hits give low values 0.0593 | locus YDR137W, strain rgp1, hits give low values 0.105 | locus YDR159W, strain sac3, hits give low values 0.0716 | locus YDR195W, strain ref2 0.0966 | locus YDR297W, strain sur2, hits give low values 0.0533 | locus YDR334W, strain swr1, hits give low values 0.0581 | locus YDR335W, strain msn5, hits give low values 0.0561 | locus YDR392W, strain spt3, hits give low values 0.0625 | locus YEL003W, strain gim4, hits give low values 0.0513 | locus YEL037C, strain rad23, hits give low values 0.0533 | locus YEL061C, strain CIN8 (second series), hits give low values 0.0564 | locus YER015W, strain faa2, hits give low values 0.0609 | locus YER016W, strain bim1, hits give low values 0.0567 | locus YER111C, strain swi4, hits give low values 0.0743 | locus YER155C, strain BEM2 (second series), hits give low values 0.0793 | locus YFR010W, strain ubp6, hits give low values 0.0589 | locus YGL167C, strain pmr1, hits give low values 0.0691 | locus YGL173C, strain kem1, hits give low values 0.0671 | locus YGL227W, strain vid30, hits give low values 0.0578 | locus YGL240W, strain doc1, hits give low values 0.0658 | locus YGL253W, strain hxk2, hits give low values 0.0494 | locus YHR013C, strain ard1, hits give low values 0.0918 | locus YHR027C, strain rpn1, hits give low values 0.0597 | locus YHR142W, strain chs7, hits give low values 0.0608 | locus YJL092W, strain hpr5, hits give low values 0.0556 | locus YJL095W, strain BCK1 (second series), hits give low values 0.0534 | locus YJL115W, strain asf1, hits give low values 0.0664 | locus YJL129C, strain trk1, hits give low values 0.0759 | locus YJL154C, strain vps35, hits give low values 0.0613 | locus YJL164C, strain tpk1, hits give low values 0.0536 | locus YJL166W, strain qcr8, hits give low values 0.0552 | locus YJL187C, strain SWE1, hits give low values 0.055 | locus YKL160W, strain elf1, hits give low values 0.0575 | locus YKR026C, strain gcn3, hits give low values 0.0565 | locus YKR091W, strain srl3, hits give low values 0.0556 | locus YLL001W, strain dnm1, hits give low values 0.0557 | locus YLL026W, hits give low values 0.0528 | locus YLL041C, strain sdh2, hits give low values 0.0534 | locus YLR027C, strain aat2, hits give low values 0.0482 | locus YLR221C, strain rsa3, hits give low values 0.0536 | locus YLR258W, strain gsy2, hits give low values 0.0544 | locus YLR262C, strain YPT6 (second series), hits give low values 0.0801 | locus YLR320W, strain mms22, hits give low values 0.066 | locus YLR342W, strain FKS1, hits give low values 0.0588 | locus YLR357W, strain rsc2, hits give low values 0.106 | locus YLR370C, strain arc18, hits give low values 0.056 | locus YLR384C, strain iki3, hits give low values 0.0574 | locus YML120C, strain ndi1, hits give low values 0.0534 | locus YMR058W, strain fet3, hits give low values 0.0555 | locus YMR125W, strain sto1, hits give low values 0.062 | locus YMR129W, hits give low values 0.0548 | locus YMR205C, strain PFK2, hits give low values 0.0726 | locus YMR231W, strain pep5, hits give low values 0.065 | locus YNL071W, strain lat1, hits give low values 0.0563 | locus YNL209W, strain ssb2, hits give low values 0.0577 | locus YNL248C, strain rpa49, hits give low values 0.0552 | locus YNL322C, strain KRE1 (second series), hits give low values 0.0595 | locus YNR049C, strain mso1, hits give low values 0.0525 | locus YOR001W, strain rrp6, hits give low values 0.0584 | locus YOR070C, strain gyp1, hits give low values 0.0589 | locus YOR080W, strain dia2, hits give low values 0.0596 | locus YOR083W, strain WHI5, hits give low values 0.0554 | locus YOR106W, strain vam3, hits give low values 0.0591 | locus YOR265W, strain rbl2, hits give low values 0.0537 | locus YOR270C, strain vph1, hits give low values 0.072 | locus YOR290C, strain snf2, hits give low values 0.0546 | locus YPL051W, strain arl3, hits give low values 0.0574 | locus YPL078C, strain atp4, hits give low values 0.058 | locus YPL106C, strain sse1, hits give low values 0.0823 | locus YPL240C, strain hsp82, hits give low values 0.054
